Source: ChEMBL document CHEMBL1157539, “Thousands of chemical starting points for antimalarial lead identification” (Nature, 2010)

Legend:
Assay type in all cases: functional
[1] = test system: Plasmodium falciparum; assay: GSK_TCMDC: Inhibition of Plasmodium falciparum 3D7 in whole red blood cells, using parasite LDH activity as an index of growth. Test compounds present at 2uM
[2] = test system: Plasmodium falciparum; assay: GSK_TCMDC: Inhibition of Plasmodium falciparum Dd2 in whole red blood cells, using parasite LDH activity as an index of growth. Test compounds present at 2uM
[3] = test system: HepG2; assay: GSK_TCMDC: Percent inhibition of human HepG2 cell line. Test compounds present at 10uM.

Row | SMILES | Inhibition [1] [%] | Inhibition [2] [%] | Inhibition [3] [%]
1 | CC(Cc1ccc(OCCN2CCN(c3cccc(Cl)c3)CC2)cc1)NCC(O)c1cccc(Cl)c1.Cl (stereo not drawn) | 93 | 91 | 48
2 | O=C(Nc1cccc(CN2CCCN(Cc3ccc4c(c3)OCO4)CC2)c1)c1cc2ccccc2s1.O=C(O)C(F)(F)F | 95 | 11 | 32
3 | Cc1cccc2nc(-c3ccc(-c4ccc(CN5CCN(c6ccc(C#N)cn6)CC5)cc4)s3)[nH]c12.O=C(O)C(F)(F)F | 98 | 44 | 10
4 | CC(CCc1ccccc1)NCC(O)c1ccc2c3c(cccc13)S(=O)(=O)N2C.Cl (stereo not drawn) | 99 | 99 | 16
5 | O=C(Nc1ccc(-c2nc3ccccc3[nH]2)cc1)c1ccc(Cl)c([N+](=O)[O-])c1 | 99 | 4 | 6
6 | CN(C)CC(=O)Nc1ccc(-c2ccc3ccnc(N)c3c2)cc1.O=C(O)C(F)(F)F | 100 | 99 | 69
7 | Cc1ccc2c(c1)NCC21CCN(C[C@@H](O)C2CCN(c3ccnc(Cl)c3)CC2)CC1C (stereo partly drawn) | 87 | 69 | 46
8 | O=C(c1ccc([N+](=O)[O-])o1)N1CCN(c2nc3c(F)cc(F)cc3s2)CC1 | 93 | 86 | 0
9 | O=C(O)C(F)(F)F.O=S(=O)(NCCN1CCCC1)c1cccc(-c2ccccc2CNC2Cc3ccccc3C2)c1 | 99 | 76 | 35
10 | COc1ccc2ccccc2c1C=NN=c1cc[nH]c2ccc(F)cc12 | 87 | 10 | 11
11 | Cc1cc(N2CCN(C)CC2)nc2ccc(NC(=O)Cc3cccc(C(F)(F)F)c3)cc12 | 99 | 51 | 26
12 | Nc1nccc(-c2ccc3c(/C=C/c4ccccc4)cnc(N)c3c2)n1 | 100 | 100 | 32
13 | Clc1ccc(C=NN=c2cc[nH]c3ccccc23)cc1 | 100 | 97 | 5
14 | Cc1cccc(C)c1CNc1ccnc2ccccc12.Cl | 92 | 10 | 59
15 | COc1ccc2[nH]ccc(=NN=Cc3cccc(F)c3)c2c1 | 100 | 65 | 13
16 | Cl.NC(=O)c1sc(-n2cnc3ccc(OCC4CCNCC4)cc32)cc1OCc1ccccc1C(F)(F)F | 100 | 62 | 18
17 | O=C(Nc1ccc(-c2nc3ccc(NC(=O)c4ccc(Br)cc4)cc3[nH]2)cc1)c1ccc(Br)cc1 | 98 | 4 | 40
18 | CC(C)C[C@H](NC(=O)c1cc2cc(OCCN3CCNCC3)ccc2o1)C(=O)NC1CC[C@@H](C)N(C(=O)Nc2ccc(Cl)cc2)CC1=O.O=C(O)C(F)(F)F (stereo partly drawn) | 90 | 92 | 0

Row | SMILES | Inhibition [1] [%] | Inhibition [2] [%] | Inhibition [3] [%]
19 | CC(C)(C)c1ccc(CN2CCC(CNC(=O)c3cc(-c4ccccc4)nc4ccccc34)CC2)cc1 | 89 | 36 | 33
20 | COCCN1CCC(CNCC(C)(C)c2nc(-c3ccc(Cl)c(O)c3)c(-c3ccncc3)[nH]2)CC1.Cl | 100 | 2 | 0
21 | CC(=O)c1ccccc1OCCSc1nnc(Cc2cccs2)n1C1CCCCC1 | 87 | 1 | 19
22 | Cc1c(F)cc(C(=O)NC2CC2)cc1-c1ccc2c(cnn2S(=O)(=O)c2cccs2)c1 | 92 | 68 | 32
23 | COc1cc(Cc2cnc(N)nc2N)cc(OCCCCCCN2C(=O)c3ccccc3C2=O)c1OC | 95 | 3 | 15
24 | Cc1ccc(C(=O)NC2CCN(CCNC(=O)Nc3cc(C)nc4ccccc34)CC2)cc1 | 98 | 76 | 0
25 | CC(C)(C)OC(=O)NCc1ccc(Nc2nnc(-c3cccc(C(=O)NCc4cc(C(F)(F)F)cc(C(F)(F)F)c4)c3)o2)cc1 | 90 | 13 | 4
26 | COc1ccc(N2CCN(CCCCNC(=O)c3ccc(NC(=O)c4ccc(C(F)(F)F)cc4)cc3)CC2)c(OC)c1 | 100 | 8 | 4
27 | Cl.c1ccc2c(C3CCN(CCCCOc4ccc5c(c4)CCN(C4CCC4)CC5)CC3)c[nH]c2c1 | 100 | 100 | 80
28 | CSC1=NC(=Nc2ccccc2C)C2(CCC(C(C)(C)C)CC2)N1c1ccccc1Cl.I (stereo not drawn) | 96 | 89 | 3
29 | O=C(N[C@H]1CCN(Cc2ccc(OCCN3CCCC3)c(Cl)c2)C1)c1ccc(Cl)c(Cl)c1.O=C(O)C(F)(F)F | 100 | 46 | 68
30 | O=C(NCCCCN1CCN(c2cccc(Cl)c2Cl)CC1)c1ccc2c(c1)CCN(C1CCC1)CC2 | 95 | 31 | 97
31 | COc1ccc(OC(C)CNC(=O)c2cc([N+](=O)[O-])ccc2-c2ccc(OC)cc2)cc1 (stereo not drawn) | 92 | 44 | 18
32 | CC(C)(C)c1ccc(CN(C[C@@H](O)CNS(=O)(=O)c2cc(Cl)cc(Cl)c2)C(C)(C)C)cc1.Cl | 98 | 94 | 74
33 | CC(C)c1ccc(-c2nc3cc(Cl)cnc3[nH]2)cc1 | 87 | 77 | 3
34 | O=c1cc(NCCCNCc2cc(Cl)c(Cl)cc2Cl)[nH]c2ccccc12 | 93 | 20 | 7
35 | COc1nc2c(CCN3CC[C@@H](NCc4cc(C#N)c5c(c4)CCO5)[C@@H](O)C3)ccnc2cc1F.Cl | 92 | 35 | 21
36 | COc1cc(CNC[C@@H](O)[C@H](Cc2ccccc2)NC(=O)c2cc(OC(C)C)cc(N3CCCCS3(=O)=O)c2)cc(OC)c1.Cl | 100 | 94 | 7
